Screening data (PubChem BioAssay)
Gli-Sufu block – Gli-Sufu pathway antagonism; Sufu-KO-LIGHT fibroblasts, Gli luciferase reporter luminescence; inhibition, % at 5 µM; actives 0.74% (n = 340,000); AID 588413;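 active = inhibition above about 55%, limit read from the data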;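 also: 0% = DMSO-treated cells and 100% = wells with medium but no cells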
Jurkat NFkB inh – inhibitors of the PMA/ionomycin-induced NF-kB reporter in Jurkat cells | PMA/ionomycin-induced NF-kB luciferase reporter, luminescence | inhibition, % at 4 µM | actives 0.53% (n = 330,000); in the data active = inhibition above about 50%
Beta apoptosis – blocks beta cell apoptosis | AID 435005 | protection from apoptosis, % (no concentration beside the values) | INS-1E cytokine-induced death, ATP luminescence, 48 h; percent of positive-control rescue, neutral wells zero | actives 0.8% (n = 300,000);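 active = Every replicate reaches about 75%, or at least half do and their mean reaches it too, limit read from the data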;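 also: 0% = cytokine-treated negative control wells and 100% = positive control rescue; higher means more ATP so stronger rescue from cytokine killing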
Mdm2-MdmX inh – inhibitors of human Mdm2/MdmX interaction; SaOS-2 split-luciferase Mdm2/MdmX complementation, luminescence; inhibition, % at 8 µM; actives 3% (n = 330,000); AID 485346;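 active = inhibition of at least 50% at 8 µM in the primary screen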
Target sequence (O15151 whole entry, looked up): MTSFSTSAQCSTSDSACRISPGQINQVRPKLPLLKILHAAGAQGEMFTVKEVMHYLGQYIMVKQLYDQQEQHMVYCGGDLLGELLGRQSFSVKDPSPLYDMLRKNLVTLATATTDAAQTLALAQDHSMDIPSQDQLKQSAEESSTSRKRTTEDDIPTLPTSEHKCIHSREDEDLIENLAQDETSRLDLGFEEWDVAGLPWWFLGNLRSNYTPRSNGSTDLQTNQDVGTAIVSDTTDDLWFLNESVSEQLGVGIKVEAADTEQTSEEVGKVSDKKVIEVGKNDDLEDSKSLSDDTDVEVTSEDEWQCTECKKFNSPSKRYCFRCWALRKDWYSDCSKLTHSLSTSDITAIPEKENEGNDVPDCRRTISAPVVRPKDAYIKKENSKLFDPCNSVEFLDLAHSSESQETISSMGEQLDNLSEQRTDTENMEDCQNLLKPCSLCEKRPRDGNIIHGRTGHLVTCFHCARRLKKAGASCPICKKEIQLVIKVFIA
Target sequence (Q00987 whole entry, looked up): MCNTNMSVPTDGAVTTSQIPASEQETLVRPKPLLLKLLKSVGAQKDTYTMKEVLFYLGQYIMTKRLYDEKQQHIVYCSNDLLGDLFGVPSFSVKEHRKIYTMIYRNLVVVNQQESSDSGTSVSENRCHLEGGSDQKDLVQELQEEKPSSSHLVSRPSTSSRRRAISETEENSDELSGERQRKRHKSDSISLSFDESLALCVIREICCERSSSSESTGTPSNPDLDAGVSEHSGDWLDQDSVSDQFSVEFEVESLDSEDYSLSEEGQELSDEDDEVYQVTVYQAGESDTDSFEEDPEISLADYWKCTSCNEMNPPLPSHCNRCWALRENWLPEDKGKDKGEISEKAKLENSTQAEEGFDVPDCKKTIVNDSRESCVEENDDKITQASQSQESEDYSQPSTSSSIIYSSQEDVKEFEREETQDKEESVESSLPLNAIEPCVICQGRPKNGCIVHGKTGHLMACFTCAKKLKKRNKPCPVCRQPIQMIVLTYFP
697 NFkB inh – inhibitors of the PMA/ionomycin-induced NF-kB reporter in 697 B cells; inhibition, % at 4 µM; AID 435022; actives 0.33% (n = 330,000); 697 B-cell NF-kB luciferase reporter, 16 h; in the data active = inhibition above about 35%
CSC inhib – cancer stem cell inhibition. inhibition, % at 7.5 µM. cancer stem cell-like cells viability, luminescence. AID 2717. actives 1.1% (n = 300,000); in the data active = inhibition above about 75%; tested in HMLE shEcad cells
Gli-Sufu confirm – Gli-SUFU antagonism confirmation, single concentration. shares compounds with Gli-Sufu block. Sufu-KO-LIGHT cells, Gli luciferase reporter, luminescence. inhibition, % at 5 µM. actives 40% (n = 2,500);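 active = mean inhibition at 5 µM reaching about 45%, limit read from the data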;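 also: plate controls were DMSO-treated cells for no effect and wells lacking cells for full effect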
Gli cytotox – counter-screen for Gli-SUFU antagonists: cytotoxicity; shares compounds with Gli-Sufu block; Sufu-KO-LIGHT cells cytotoxicity, ATP luminescence; cytotoxicity, % at 5 µM; actives 32% (n = 2,500);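 active = mean cytotoxicity at 5 µM above about 25%, limit read from the data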;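 also: cells exposed to compound overnight for roughly 16 to 18 hours; plate controls were DMSO wells with cells for no effect and medium without cells for full effect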
Wnt3a cs – counter-screen for Gli-SUFU antagonists: Wnt3a reporter inhibition; shares compounds with Gli-Sufu block; inhibition, % at 6.25 µM; actives 20% (n = 2,500); Wnt-LIGHT cells, Wnt3a-driven luciferase reporter, luminescence; AID 651995;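 active = mean inhibition above about 25%, limit read from the data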
Active calls of the source: *; . = not tested or not shown. Compounds with a hit are over-represented: about 4.5% of the library has one in this group of screens.

SMILES	Gli-Sufu block	Jurkat NFkB inh	Beta apoptosis	Mdm2-MdmX inh	697 NFkB inh	CSC inhib	Gli-Sufu confirm	Gli cytotox	Wnt3a cs
O=C(Cn1cnc2ccccc21)Nc1ccc(SC(F)F)cc1	65*	43	72	15	-22	-7	57*	37*	-7
Cc1cccc(-c2nnc3n2N=C(c2ccccc2)CS3)c1	6	13	15	12	-18	19	.	.	.
Cc1ccc(C(=O)N/N=C\C=C\c2ccc(Br)cc2)cn1	51	-9	4	-4	-11	17	27	5	-4
COc1ccc(S(=O)(=O)NCC2CC3C=CC2C3)cc1OC (stereo not given)	1	-5	-1	11	-18	-18	.	.	.
CCOc1ccc(CCNC(=O)COC(=O)c2cccc(S(=O)(=O)N3CCOCC3)c2)cc1OCC	1	13	-3	3	-51	-13	.	.	.
O=C(COC(=O)CNC(=O)c1cccc(OC(F)F)c1)NNC(=O)c1ccccc1	-4	6	0	-8	14	.	.	.	.
CCCc1c(CC)c(=N)c2ccccc2n1C	51	-8	9	8	-49	-10	59*	24	1
NC(N)=NC(N)=Nc1ccc(SC(F)(F)F)cc1	67*	7	116*	29	-30	-6	72*	28*	94*
CCOc1cc(C(c2c(C)[nH][nH]c2=O)c2c(C)[nH][nH]c2=O)ccc1OCc1ccc([N+](=O)[O-])cc1	4	-5	6	-4	19	1	.	.	.
Cc1nc2ccc(NC(=O)c3ccc(Cl)nc3)cc2s1	-17	-12	-3	-11	-13	-14	.	.	.
O=C(c1cc2sccc2n1Cc1ccccc1)N1CCN(c2nc3ccccc3s2)CC1	58*	32	99*	14	-12	7	68*	33*	-18
COc1cc2nc(=S)n3[nH]c(CCn4nc(C)cc4C)nc3c2cc1OC	68*	-1	.	18	20	-2	40	13	5
c1ccc(-c2c[n+]3c(n2-c2ccccc2)SCC3)cc1	59*	11	24	-3	-38	-7	58*	17	14
CC(=O)C(=Cc1ccc(C(=O)O)cc1)C(C)=O	8	-16	.	1	7	-11	.	.	.
N#Cc1ccc(OCC(=O)OCC(=O)Nc2sccc2C(N)=O)cc1	53	1	-7	-22	19	-7	14	30*	3
CCOC(=O)CSc1nc(C)cc(C)c1C#N	-4	-6	3	12	12	-16	.	.	.
O=C(C1=C[C@H](c2ccc(Br)cc2)C[C@H](OCCCCO)O1)N1CCN(Cc2ccc3c(c2)OCO3)CC1	25	16	1	-5	1	-18	.	.	.
CCOC(=O)C1(CCOc2ccccc2)CCN(Cc2ccc(OC)c(COC)c2)CC1	57*	46	.	21	-30	.	21	16	-11
O=C(CSc1nc(C2CC2)nc2c1cnn2-c1ccccc1)Nc1c[nH]c(=O)[nH]c1=O	99*	7	.	15	-4	-22	30	2	17
O=C(COC(=O)Cc1n[nH]c(=O)c2ccccc12)Nc1ccc(Cl)cc1F	2	-7	2	22	25	-7	.	.	.
CNC(C)C(=O)NC(C(=O)N1CCCC1C(=O)NC1CCCc2ccccc21)C(C)C (stereo not given)	47	-24	52	-3	-201	13	.	.	.
C=CCn1c(SCC(=O)Nc2ccccc2OC)nc2c([nH]c3ccccc32)c1=O	6	8	7	38	4	5	.	.	.
Cc1ccsc1/C=N/n1c(-c2ccncc2)n[nH]c1=S	56*	-6	7	3	-10	1	10	7	1
CCOC(=O)N1CCN(C(=O)CCCCCn2c(=S)[nH]c3ccsc3c2=O)CC1	69*	-5	2	-13	14	-12	27	2	26*
Cc1ccccc1OCC(=O)Nc1nnc(COc2ccccc2)s1	-8	-8	-7	-9	1	-8	.	.	.
SMILES	Gli-Sufu block	Jurkat NFkB inh	Beta apoptosis	Mdm2-MdmX inh	697 NFkB inh	CSC inhib	Gli-Sufu confirm	Gli cytotox	Wnt3a cs
Cn1cnnc1SCC(=O)NC1CCCC1	-7	-11	7	6	-8	5	.	.	.
Cc1ccc(C(=O)OC(C)C(=O)NC2CCCCC2C)s1 (stereo not given)	-8	0	-3	-8	5	.	.	.	.
O=[N+]([O-])c1ccc(S(=O)(=O)N2CCN(c3ccc(N4CCOCC4)nn3)CC2)cc1	55	-25	-8	29	18	53	33	19	-21
CC1CC(C)CN(C(=O)c2nn(C)c3c2CS(=O)(=O)c2ccccc2-3)C1 (stereo not given)	53	9	-1	8	-2	-8	5	13	-22
C[C@@H]1COC(=O)[C@@H](NC(=O)OCC2c3ccccc3-c3ccccc32)C/C=C\C[C@@H](CC(=O)N(CCO)Cc2ccccc2)C(=O)N1	75*	19	70	1	5	.	70*	21	-4
CC1CCCCN1CCCNC(=O)CN1C(=O)c2cccnc2Oc2ccccc21 (stereo not given)	-8	8	-4	-15	-12	-9	.	.	.
CCc1ccc(OC)c(S(=O)(=O)Nc2ccc(Cc3ccncc3)cc2)c1	57*	13	101*	22	-25	23	58*	44*	29*
COCCn1c(-c2ccccc2)csc1=Nc1cccnc1	17	14	.	3	-16	12	.	.	.
CC(Oc1cccc2c1OC(C)(C)C2)C(=O)O (stereo not given)	96*	-1	-1	13	-9	.	10	-7	12
CN1/C(=C\C=N\NC(=O)c2ccc(O)cc2)C(C)(C)c2ccccc21	76*	39	113*	28	-6	8	65*	25*	12
O=c1[nH]nc(-c2n[nH]c(=O)o2)o1	8	.	.	.	.	.	.	.	.
CCc1ccc(C(=O)NNc2ccccc2F)cc1	29	-16	-1	-5	12	37	.	.	.
O=C(NCc1ccccc1Cl)C(=O)c1cn(CC(=O)N2CCOCC2)c2ccccc12	-11	-22	-12	-8	-51	-6	.	.	.
CN(CC(=O)Nc1ccccc1Br)C(=O)c1cc(S(=O)(=O)N(C)C)ccc1N1CCCC1	10	-17	3	16	14	-8	.	.	.
O=C(c1ccc(F)cc1)C1CCN(C(=S)NCC2CCCO2)CC1 (stereo not given)	63*	9	2	27	-8	-6	13	10	10
